# Source: PubChem BioAssay AID1851 (National Center for Advancing Translational Sciences (NCATS), 2009)
# Several values for one entry are separate records, joined by “and”; a condition that tells them apart may be missing. Equal values may be shown once. Among all 16,000 compounds or so, about 5,800 (36%) were called active. Not shown: some 23% with an inconclusive outcome. This is one part of the list. Unmarked numbers belong to inactive results. Calls follow the shape of the dose curve; as a rule, active = well fitted curve in the direction sought with a large enough effect; inconclusive = small, poorly fitted or top-dose-only effect, or effect the other way; inactive = no such curve, though single readings can be large or run the other way.
# Molecular target: Cytochrome P450 2C19 (Homo sapiens) (UniProt P33261)
# Sequence (P33261 whole entry, looked up): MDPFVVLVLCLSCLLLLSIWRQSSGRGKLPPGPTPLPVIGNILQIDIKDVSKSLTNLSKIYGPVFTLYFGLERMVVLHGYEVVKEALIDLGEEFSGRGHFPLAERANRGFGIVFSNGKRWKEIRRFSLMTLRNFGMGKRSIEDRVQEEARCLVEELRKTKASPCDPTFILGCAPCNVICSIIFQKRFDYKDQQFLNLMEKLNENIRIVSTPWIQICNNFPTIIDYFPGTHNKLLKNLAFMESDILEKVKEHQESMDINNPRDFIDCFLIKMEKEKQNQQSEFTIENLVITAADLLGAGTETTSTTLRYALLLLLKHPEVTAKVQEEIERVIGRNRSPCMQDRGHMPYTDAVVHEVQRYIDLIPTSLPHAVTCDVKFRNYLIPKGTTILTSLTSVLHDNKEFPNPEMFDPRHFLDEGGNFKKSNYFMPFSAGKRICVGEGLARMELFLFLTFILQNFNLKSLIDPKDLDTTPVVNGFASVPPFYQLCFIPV
# Assay: Cytochrome panel assay with activity outcomes
# Conditions: recombinant CYP, pro-luciferin dealkylation, luminescence, p450-cyp2c19; series mostly up to 57.1 µM; activity, negative = inhibition: at the top concentration
# % is scaled to controls: 0 for no effect and ±100 for the full control effect.
SMILES,"activity, negative = inhibition",AC50
CCNc1ncc2nc(-c3ccc(OC)cc3)c(=O)n(CCOC)c2n1,11.6%,
Cc1ccc(S(=O)(=O)c2nc(S(=O)(=O)c3ccc(C)cc3)c(NCc3ccco3)s2)cc1,,8.91 µM (active)
CCOC(=O)c1oc2ccccc2c1NC(=O)c1ccc(S(=O)(=O)N(C)C)cc1,,inactive
CC(=NC1CCCCC1)c1ccccc1O,3.59% [at 11.4 µM],
O[C@@H](C1=C/C(=C\c2ccncc2)c2ccccc21)c1ccncc1,,0.158 µM (active)
Cc1ccc([N+](=O)[O-])cc1NC(=S)NC(=O)C(C)(C)C,,2 µM (active)
CCCCCCN1Cc2ccccc2C1,,10 µM (active)
O=C(Nc1cccnc1)c1ccc(COc2cc(Cl)ccc2Cl)o1,,2.51 µM (active)
Cc1ccc(-c2csc3ncnc(NCCN4CCOCC4)c23)cc1,,11.2 µM (active)
CC(C)(C)c1cc(Br)c(O)c(CN(Cc2cc(C(C)(C)C)cc(Br)c2O)C2CCCCC2)c1,,0.631 µM (active)
Cc1cc(Oc2ccccc2)nc(NCc2ccccc2)n1,,3.16 µM (active)
COc1cc(/C=N\Nc2ccc([N+](=O)[O-])cc2)ccc1OCC(=O)Nc1ccc(C)c(C)c1,,3.98 µM (active)
CCN(CC)S(=O)(=O)c1cccc(C(=O)N[C@H](C(=O)OCC(=O)NC(=O)NC)C(C)C)c1,,7.94 µM (active)
CN1CCN(CN2C(=O)C3C4C=CC(C3C2=O)C2C3C(=O)N(CN5CCN(C)CC5)C(=O)C3C42)CC1 (stereo not given),27.4% [at 11.4 µM],
Cn1c(=O)cc(OCC(=O)NCc2cccnc2)c2ccccc21,-27.8%,
Cn1c(=O)c(-c2ccc(Cl)cc2)nc2cnc(Oc3ccccc3)nc21,,inactive
CN(C1CCCCC1)S(=O)(=O)c1ccc(NC(=S)NC(=O)c2cccs2)cc1,,3.55 µM (active)
O=c1cc(N2CCC(Cc3ccccc3)CC2)[nH]c(=O)n1C1CCCCC1,,3.16 µM (active)
Brc1ccc(/C=C/C=N/Nc2nc3ccccc3s2)cc1,,3.55 µM (active)
C#CCN(C)CCCOc1ccc(Cl)cc1Cl,,5.01 µM (active) and 2.51 µM (active)

SMILES,"activity, negative = inhibition",AC50
C=CCn1c(SCC(=O)Nc2c(C)n(C)n(-c3ccccc3)c2=O)nc2sc(C)c(-c3ccccc3)c2c1=O,,15.8 µM (active)
CCOC(=O)c1sc(NS(=O)(=O)c2ccccc2)nc1C,-24.1%,
FC(F)(F)c1ccccc1-c1cc(NCc2cccnc2)ncn1,,10 µM (active)
CN(C)Cc1cc(O)c(O)c(CN(C)C)c1,-24% [at 11.4 µM],
COc1cccc(Cn2c(=O)c(-c3cccc(C#N)c3)nc3cnc(Nc4ccccc4)nc32)c1,-33.9%,
Cc1ccc(NC(=S)N2CCN(C(=O)C3CCCO3)CC2)c(C)c1 (stereo not given),-24.4%,
COCCn1c(Cc2ccccc2)nnc1SCc1nc2ccccc2c(=O)[nH]1,56%,
COc1ccc(Br)cc1C(=O)Nc1ccc(Cc2ccncc2)cc1,,0.794 µM (active)
Cc1cccc(C(=O)N/N=C/c2ccc(OCC(=O)N3CCCCC3)cc2)c1,-68.9%,
CCc1c(O)nc2sc3ccccc3n2c1=O,8.36%,
C#C[C@@]1(O)CC[C@@H]2[C@@H]3CCC4=CC(=O)CC[C@@H]4[C@H]3CC[C@]21C,,5.01 µM (active)
O=C(N/N=C/c1ccc2cccc(OCc3ccccc3)c2n1)c1ccc(Br)cc1,,3.55 µM (active)
COc1ccc(-n2c(C)n[nH]c2=O)cc1,-15.4%,
CC(C)Cn1c(N)c(C(=O)CSc2ccc3c(c2)OCCO3)c(=O)n(C)c1=O,,2.51 µM (active)
C[C@@H](C(=O)Nc1ccc2ccccc2c1)[C@H]1C[C@]1(C)[C@H](NC(=O)c1cnccn1)c1ccccc1,,15.8 µM (active)
CC(C)=CCC/C(C)=C/CO/N=C1/C[C@@H](O)[C@@H](O)[C@@H]2[C@@H]3C(=O)N(C4CCCCC4)C(=O)[C@H]3CC[C@@H]12,-41.2% [at 11.4 µM],
COc1ccc(-c2nc3cnc(N(C)C)nc3n(Cc3cccs3)c2=O)cc1,-8.82%,
CC(C)=CCc1c(C)nc2ccccc2c1C(=O)O,-28.7%,
C[N+]1(CCOc2ccc([N+](=O)[O-])cc2)CCOCC1,-11.9%,
Cc1cccc(Nc2cc(Cl)nc(SCC(=O)O)n2)c1C,,inactive

SMILES,"activity, negative = inhibition",AC50
COc1ccccc1CNc1ncncc1-c1ccc(C(=O)N(C)C)cc1,-41.5%,
COc1ccccc1-c1nc(N(C)Cc2ccco2)c2ccccc2n1,,20 µM (active)
CCOC(=O)N1CCN(C(=O)c2ccc3c(=O)n(-c4ccc(OC)cc4)c(=S)[nH]c3c2)CC1,-5.12%,
COc1ccc(C(=O)N2CCC[C@@]3(CCN(Cc4cc(C(F)(F)F)cc(C(F)(F)F)c4)C3)C2)cc1,13.4%,
CCS(=O)(=O)N1CCC(C(=O)NCc2ccco2)CC1,-10.1%,
Oc1cccc(-c2nc3c4c(ncn3n2)-c2ccccc2CC42CCCC2)c1,,25.1 µM (active)
Cc1ccc(-c2c(C#N)c(N)n(-c3ccccc3)c(=O)c2C#N)cc1,-29.3%,
Cc1cccc(C)c1NC(=O)Nc1ccc(S(N)(=O)=O)cc1,23.1% [at 11.4 µM],
O=C(O)c1ccc(CNCc2ccccc2)cc1,-4.75% [at 11.4 µM],
CCNc1ncc2nc(-c3ccccc3)c(=O)n(Cc3ccc(F)cc3)c2n1,-39%,
C[N+](C)(CCCCCC[N+](C)(C)CCCN1C(=O)c2cccc3cccc(c23)C1=O)CCCN1C(=O)c2cccc3cccc(c23)C1=O,-15.3%,
Cc1ccc(C(C2C(=O)CC(C)(C)CC2=O)C2C(=O)CC(C)(C)CC2=O)s1,,11.2 µM (active)
CC(C)NC1(C(N)=O)CCN(Cc2ccccc2)CC1,-1.03% [at 11.4 µM],
O=C(c1cc(C(F)(F)F)cc(C(F)(F)F)c1)N1CCC[C@@]2(CCN(Cc3nccs3)C2)C1,-12.7%,
COc1ccc(O[C@H]2C=C[C@@H](c3ccccc3)O[C@@H]2CO/N=C(\C)CCN2CCc3nc(-c4ccccc4)c(-c4ccccc4)cc3C2)cc1,,0.251 µM (active)
OC(COCC1COc2ccccc2O1)CN1CCc2ccccc2C1 (stereo not given),,5.01 µM (active)
CN(C)c1ccnc(-c2cccc(NS(C)(=O)=O)c2)n1,20.5%,
O=C(CSc1cccc2cccnc12)OCC(=O)c1ccccc1,,10 µM (active)
CCC(=O)N1CCN(C(=O)c2ccccc2)CC1,-7.45%,
C/C(=N\[N+](C)(C)C)c1ccc(C)c(C)c1,17.4% [at 11.4 µM],
